# According to PubChem BioAssay (EPA / NIEHS):
# Results filed as inconclusive are left out. The source made the active and inactive calls. The calls were made as follows, unless noted: active = hit-call score of the fitted dose curve at least 0.9, where 1 is the maximum; inconclusive = response in the unintended direction; inactive = score below 0.9.
# Legend:
# [1] = ATG_TAL_CIS: Attagene CIS-FACTORIAL HepG2 Assay for human TAL Basal Promoter (AID 2282966; active = hit-call score of the fitted dose curve at least 0.9, where 1 is the maximum; inactive = score below 0.9;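 also: background control endpoint measuring basal TAL promoter reporter mRNA not a specific factor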); settings: HepG2 Attagene cis-factorial TAL promoter reporter; actives raise or lower the signal
# In short: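 After 24 hours of chemical exposure, transfected HepG2 cells yielded RNA that was converted to 6-FAM-labelled, HpaI-digested reporter fragments for capillary electrophoresis. Values derive from bidirectional fitting against DMSO controls.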
# [2] = ATG_TGFb_CIS: Attagene CIS-FACTORIAL HepG2 Assay for human Transforming Growth Factor (TGF) (AID 2282967; active = hit-call score of the fitted dose curve at least 0.9, where 1 is the maximum; inactive = score below 0.9); settings: HepG2 Attagene CIS TGFb reporter, mRNA transcription; actives raise or lower the signal
# In short: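 Readout: fluorescently labeled reporter cDNA fragments resolved by capillary electrophoresis after RT-PCR. Transfected HepG2 cells dosed for 24 h; endogenous TF activity at TGFB1-linked cis element; gain or loss fitted relative to DMSO.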
# [3] = ATG_VDRE_CIS: Attagene CIS-FACTORIAL HepG2 Assay for human Vitamin D Receptor Element (VDRE) (AID 2282968; active = hit-call score of the fitted dose curve at least 0.9, where 1 is the maximum; inactive = score below 0.9); settings: HepG2 VDRE cis-reporter transcription, actives raise or lower the signal
# In short: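 Measures endogenous factor activity through cis-element-driven reporter transcripts in transiently transfected HepG2. Cells are treated 24 h; reporter mRNA is quantified by RT-PCR and capillary electrophoresis; fitting is bidirectional.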
# [4] = target: Nuclear receptor subfamily 1 group I member 3 (Homo sapiens) (UniProt Q14994); experiment: ATG_CAR_TRANS: Attagene TRANS-FACTORIAL HepG2 Assay for human Constitutive Androstane Receptor (CAR) (AID 2282969); settings: HepG2 Attagene TRANS-FACTORIAL CAR reporter;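 also: activators raise reporter mRNA above DMSO so AC50 marks induction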
# In short: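 Signal is reporter mRNA induction relative to DMSO, measured 24 h after dosing by RT-PCR with fluorescent primer extension and capillary electrophoresis. Human HepG2 liver cells carried transiently transfected chimeric NR-Gal4/GAL4-UAS reporter constructs.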
# [5] = target: X-box-binding protein 1 (Homo sapiens) (UniProt P17861); experiment: ATG_Xbp1_CIS: Attagene CIS-FACTORIAL HepG2 Assay for human X-box Binding Protein 1 (XBP1) (AID 2282972; active = hit-call score of the fitted dose curve at least 0.9, where 1 is the maximum; inactive = score below 0.9); settings: HepG2 XBP1 cis-element reporter, Attagene multiplex; actives raise or lower the signal
# In short: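 Human hepatoma HepG2, cis-element reporter system, 24 h treatment; mRNA quantified by RT-PCR/CE fluorescence; fit relative to DMSO.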
# [6] = ATG_GAL4_TRANS: Attagene TRANS-FACTORIAL HepG2 Assay for GAL4 (Internal Marker) (AID 2282976); settings: HepG2 Attagene TRANS GAL4 internal marker reporter
# In short: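 First, HepG2 cells were transfected with reporter units under GAL4-UAS control. Next, they were treated with chemical for 24 h. Finally, RNA was reverse-transcribed, PCR-amplified, FAM-labelled and resolved by capillary electrophoresis, with induction scored against DMSO.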
# [7] = target: Glucocorticoid receptor (Homo sapiens) (UniProt P04150); experiment: ATG_GR_TRANS: Attagene TRANS-FACTORIAL HepG2 Assay for human Glucocorticoid Receptor (GR) (AID 2282978); settings: HepG2 Attagene TRANS GR reporter, mRNA transcription;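 also: activators score as hits since higher reporter transcript over DMSO is fitted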
# In short: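 HepG2 cells transiently transfected with GAL4-UAS reporter units and exogenous GR-Gal4 chimera, dosed 24 h. Reporter mRNA by RT-PCR, FAM labeling, HpaI digest and capillary electrophoresis; gain-of-signal fit versus DMSO.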
# [8] = target: Bile acid receptor (Homo sapiens) (UniProt Q96RI1); experiment: ATG_FXR_TRANS: Attagene TRANS-FACTORIAL HepG2 Assay for Farnesoid X Receptor (FXR) (AID 2282979); settings: HepG2 Attagene TRANS FXR-GAL4 reporter transcription;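 also: hits raise reporter mRNA above DMSO so AC50 marks FXR activation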
# In short: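 Transient transfection of HepG2 with multiplexed GAL4-UAS reporter units; exogenous FXR-GAL4 chimera. Dose 24 h → TriZol RNA → oligo(dT) RT → PCR, 6-FAM primer extension, HpaI cut → CE. Gain vs DMSO.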
# [9] = target: Oxysterols receptor LXR-alpha (Homo sapiens) (UniProt Q13133); experiment: ATG_LXRa_TRANS: Attagene TRANS-FACTORIAL HepG2 Assay for human Liver X Receptor alpha (LXRa) (AID 2282980); settings: HepG2 Attagene TRANS reporter, LXRa transactivation
# In short: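 Transfect HepG2 with GAL4-UAS multiplex reporter constructs (TRANS format, chimeric receptor-GAL4); treat 24 h; extract RNA, reverse-transcribe, PCR-amplify, FAM-label, HpaI-digest; resolve fragments by capillary electrophoresis. Upward response vs DMSO.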
# [10] = ATG_M_06_TRANS: Attagene TRANS-FACTORIAL HepG2 Assay for M06 Transcription Factor (Internal Marker) (AID 2282983); settings: HepG2 Attagene TRANS M06 internal marker reporter;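 also: reporter transcript level by RT-PCR then capillary electrophoresis fluorescence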
# In short: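 Background control endpoint: reporter mRNA from transiently transfected HepG2 after 24 h dosing, detected by RT-PCR with capillary electrophoresis fluorescence. Analysed for gain versus DMSO.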
# [11] = target: Transcriptional activator Myb (Homo sapiens) (UniProt P10242); experiment: ATG_Myb_CIS: Attagene CIS-FACTORIAL HepG2 Assay for human Myeloblastosis (Myb) Proto-Oncogene Transcription Factor (AID 2282986; active = hit-call score of the fitted dose curve at least 0.9, where 1 is the maximum; inactive = score below 0.9); settings: HepG2 Attagene CIS-FACTORIAL Myb reporter transcription; actives raise or lower the signal
# In short: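 Transiently transfected HepG2 cells carrying a multiplexed cis-promoter reporter set report endogenous Myb activity after 24 h compound exposure. Reporter mRNA is read by RT-PCR with capillary electrophoresis of fluorescent products, fitted bidirectionally against DMSO.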
# [12] = target: Nuclear respiratory factor 1 (Homo sapiens) (UniProt Q16656); experiment: ATG_NRF1_CIS: Attagene CIS-FACTORIAL HepG2 Assay for human Nuclear Respiratory Factor 1 (NRF1) Orphan Gene (AID 2282987; active = hit-call score of the fitted dose curve at least 0.9, where 1 is the maximum; inactive = score below 0.9); settings: HepG2 NRF1 cis-element reporter, Attagene multiplex; actives raise or lower the signal
# In short: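 HepG2 cells transiently transfected with multiple cis-regulated reporter units, exposed 24 h. Reporter mRNAs measured by RT-PCR, fluorescent labelling, HpaI digestion and capillary electrophoresis; bidirectional fitting against DMSO.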
# [13] = target: Steroid hormone receptor ERR1 (Homo sapiens) (UniProt P11474); experiment: ATG_ERRa_TRANS: Attagene TRANS-FACTORIAL HepG2 Assay for human Estrogen-Related Receptor alpha (ERRa) (AID 2282971); settings: HepG2 Attagene TRANS reporter, ERRa transactivation
# In short: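 Reporter transcript induction was quantified by RT-PCR and capillary electrophoresis of FAM-labelled, HpaI-cut products after 24 h treatment of HepG2 cells carrying transiently transfected GAL4-UAS reporter units and an exogenous ERRa-Gal4 fusion; activity scored as increase over DMSO.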
# [14] = target: Androgen receptor (Homo sapiens) (UniProt P10275); experiment: ATG_AR_TRANS: Attagene TRANS-FACTORIAL HepG2 Assay for human Androgen Receptor (AR) (AID 2282973); settings: HepG2 Attagene TRANS-FACTORIAL AR reporter transcription
# In short: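 Steps: transfect HepG2 with multiple GAL4-UAS reporter transcription units (TRANS format, exogenous NR-Gal4 protein); dose 24 h; isolate RNA, reverse-transcribe, PCR-amplify, FAM-label, HpaI-digest; resolve by capillary electrophoresis. Positive direction vs DMSO.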
# [15] = target: Nuclear receptor subfamily 4 group A member 2 (Homo sapiens) (UniProt P43354); experiment: ATG_NURR1_TRANS: Attagene TRANS-FACTORIAL HepG2 Assay for human Nuclear Receptor Related Protein 1 (NURR1) (AID 2282985); settings: HepG2 Attagene TRANS reporter, mRNA readout
# In short: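 Measures transcriptional activation by an exogenous NR-Gal4 chimera in transfected HepG2 liver cells. After 24 h, reporter RNA is reverse-transcribed, amplified and resolved by capillary electrophoresis; DMSO defines baseline.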
# [16] = target: Hepatocyte nuclear factor 4-alpha (Homo sapiens) (UniProt P41235); experiment: ATG_HNF4a_TRANS: Attagene TRANS-FACTORIAL HepG2 Assay for human Hepatocyte Nuclear Factor 4 alpha (HNF4a) (AID 2282982); settings: HepG2 HNF4a transactivation reporter, mRNA readout
# In short: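 Multiplexed reporter assay: transfected HepG2, 24 h exposure, total RNA → oligo(dT) RT → PCR → 6-FAM extension → HpaI digest → CE fluorescence. DMSO = negative control.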
# [17] = ATG_M_19_TRANS: Attagene TRANS-FACTORIAL HepG2 Assay for M19 Transcription Factor (Internal Marker) (AID 2282974); settings: HepG2 Attagene TRANS-FACTORIAL M19 internal marker reporter
# In short: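 HepG2 transiently transfected with GAL4-UAS multiplex reporter constructs, exposed 24 h; reporter RNA quantified by RT-PCR, 6-FAM labeling, HpaI digestion and capillary electrophoresis; internal background marker fitted upward versus DMSO.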
# [18] = ATG_M_32_TRANS: Attagene TRANS-FACTORIAL HepG2 Assay for M32 Transcription Factor (Internal Marker) (AID 2282984); settings: HepG2 Attagene TRANS M32 internal marker reporter;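 also: transcript level of a background control reporter unit measured by RT-PCR and capillary electrophoresis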
# In short: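 Cell-based TRANS-format assay in HepG2: exogenous chimeric GAL4 reporter units transiently expressed, compounds applied 24 h. Reporter mRNA detected by RT-PCR plus capillary electrophoresis; this readout is an internal background marker.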
# [19] = target: Estrogen-related receptor gamma (Homo sapiens) (UniProt P62508); experiment: ATG_ERRg_TRANS: Attagene TRANS-FACTORIAL HepG2 Assay for human Estrogen-Related Receptor gamma (ERRg) (AID 2282977); settings: HepG2 Attagene TRANS reporter, ERRg transactivation;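 also: hits increase reporter signal over DMSO so potencies reflect activators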
# In short: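 Readout: fluorescent reporter-mRNA fragments resolved by capillary electrophoresis after RT-PCR and HpaI cut. Cells: transiently transfected HepG2 carrying GAL4-UAS reporters driven by exogenous NR-Gal4 chimeras, dosed 24 h. Activity fitted upward relative to DMSO baseline.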
# Glucocorticoid receptor (Homo sapiens), sequence (P04150 whole entry, looked up, the tested form may be a part): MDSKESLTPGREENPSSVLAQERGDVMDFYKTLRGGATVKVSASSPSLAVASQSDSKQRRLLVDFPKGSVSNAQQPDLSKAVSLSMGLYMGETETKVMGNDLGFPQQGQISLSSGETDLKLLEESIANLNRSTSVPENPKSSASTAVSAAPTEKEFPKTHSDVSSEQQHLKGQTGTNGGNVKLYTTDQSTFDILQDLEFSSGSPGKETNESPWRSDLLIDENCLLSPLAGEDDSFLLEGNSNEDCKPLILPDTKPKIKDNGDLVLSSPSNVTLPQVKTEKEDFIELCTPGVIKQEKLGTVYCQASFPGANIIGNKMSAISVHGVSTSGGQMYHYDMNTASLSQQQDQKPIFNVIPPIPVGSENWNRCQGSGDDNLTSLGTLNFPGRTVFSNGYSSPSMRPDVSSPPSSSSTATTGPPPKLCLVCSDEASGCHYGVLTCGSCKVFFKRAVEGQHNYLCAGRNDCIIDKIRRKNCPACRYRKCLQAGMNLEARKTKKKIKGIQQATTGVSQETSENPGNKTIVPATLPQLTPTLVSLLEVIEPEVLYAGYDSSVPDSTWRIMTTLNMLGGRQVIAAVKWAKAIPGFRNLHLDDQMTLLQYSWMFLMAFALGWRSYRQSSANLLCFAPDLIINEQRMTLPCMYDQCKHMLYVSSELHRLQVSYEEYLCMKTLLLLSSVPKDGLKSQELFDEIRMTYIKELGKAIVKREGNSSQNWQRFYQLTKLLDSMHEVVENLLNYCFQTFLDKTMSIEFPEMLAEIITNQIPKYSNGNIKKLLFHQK
# Nuclear respiratory factor 1 (Homo sapiens), sequence (Q16656 whole entry, looked up): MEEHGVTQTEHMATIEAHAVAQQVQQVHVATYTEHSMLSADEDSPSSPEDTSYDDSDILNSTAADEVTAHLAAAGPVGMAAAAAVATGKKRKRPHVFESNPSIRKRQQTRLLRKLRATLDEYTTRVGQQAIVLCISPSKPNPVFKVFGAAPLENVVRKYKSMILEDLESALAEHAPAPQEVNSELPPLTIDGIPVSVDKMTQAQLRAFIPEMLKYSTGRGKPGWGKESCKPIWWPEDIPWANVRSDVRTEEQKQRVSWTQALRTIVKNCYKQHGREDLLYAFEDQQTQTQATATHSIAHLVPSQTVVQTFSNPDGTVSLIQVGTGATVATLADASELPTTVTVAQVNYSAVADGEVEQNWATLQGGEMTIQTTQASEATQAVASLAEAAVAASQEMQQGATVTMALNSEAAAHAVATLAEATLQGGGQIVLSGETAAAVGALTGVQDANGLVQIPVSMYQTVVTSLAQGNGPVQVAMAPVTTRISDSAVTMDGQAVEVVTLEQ
# Estrogen-related receptor gamma (Homo sapiens), sequence (P62508 whole entry, looked up, the tested form may be a part): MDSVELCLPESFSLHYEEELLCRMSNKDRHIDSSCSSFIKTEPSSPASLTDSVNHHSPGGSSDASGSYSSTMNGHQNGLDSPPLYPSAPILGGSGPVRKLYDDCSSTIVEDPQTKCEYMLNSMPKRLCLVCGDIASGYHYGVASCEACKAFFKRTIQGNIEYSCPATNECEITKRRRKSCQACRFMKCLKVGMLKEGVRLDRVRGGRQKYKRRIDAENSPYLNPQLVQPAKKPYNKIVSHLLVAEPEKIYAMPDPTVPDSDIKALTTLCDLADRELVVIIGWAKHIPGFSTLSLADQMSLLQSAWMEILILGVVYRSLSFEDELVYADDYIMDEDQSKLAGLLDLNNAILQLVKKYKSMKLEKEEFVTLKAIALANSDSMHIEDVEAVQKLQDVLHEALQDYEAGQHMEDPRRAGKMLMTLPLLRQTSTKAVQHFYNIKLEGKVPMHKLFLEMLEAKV
# Steroid hormone receptor ERR1 (Homo sapiens), sequence (P11474 whole entry, looked up, the tested form may be a part): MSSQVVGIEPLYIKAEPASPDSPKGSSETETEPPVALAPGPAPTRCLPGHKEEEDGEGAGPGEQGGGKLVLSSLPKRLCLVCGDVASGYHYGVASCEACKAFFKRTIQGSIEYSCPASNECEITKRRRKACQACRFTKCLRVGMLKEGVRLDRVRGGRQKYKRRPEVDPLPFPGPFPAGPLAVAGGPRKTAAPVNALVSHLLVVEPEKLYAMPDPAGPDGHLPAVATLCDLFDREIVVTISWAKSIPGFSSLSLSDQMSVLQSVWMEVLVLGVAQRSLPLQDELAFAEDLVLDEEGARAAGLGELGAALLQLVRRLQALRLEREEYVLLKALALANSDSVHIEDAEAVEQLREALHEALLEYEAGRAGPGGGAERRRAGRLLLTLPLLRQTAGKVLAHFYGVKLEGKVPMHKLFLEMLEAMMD
# X-box-binding protein 1 (Homo sapiens), sequence (P17861 whole entry, looked up): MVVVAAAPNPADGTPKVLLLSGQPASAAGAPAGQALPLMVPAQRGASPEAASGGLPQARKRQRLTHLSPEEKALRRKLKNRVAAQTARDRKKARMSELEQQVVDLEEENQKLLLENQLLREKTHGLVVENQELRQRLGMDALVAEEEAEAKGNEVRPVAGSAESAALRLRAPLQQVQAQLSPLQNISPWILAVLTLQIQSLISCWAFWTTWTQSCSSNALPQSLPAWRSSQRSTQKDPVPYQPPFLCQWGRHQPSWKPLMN
# Nuclear receptor subfamily 1 group I member 3 (Homo sapiens), sequence (Q14994 whole entry, looked up, the tested form may be a part): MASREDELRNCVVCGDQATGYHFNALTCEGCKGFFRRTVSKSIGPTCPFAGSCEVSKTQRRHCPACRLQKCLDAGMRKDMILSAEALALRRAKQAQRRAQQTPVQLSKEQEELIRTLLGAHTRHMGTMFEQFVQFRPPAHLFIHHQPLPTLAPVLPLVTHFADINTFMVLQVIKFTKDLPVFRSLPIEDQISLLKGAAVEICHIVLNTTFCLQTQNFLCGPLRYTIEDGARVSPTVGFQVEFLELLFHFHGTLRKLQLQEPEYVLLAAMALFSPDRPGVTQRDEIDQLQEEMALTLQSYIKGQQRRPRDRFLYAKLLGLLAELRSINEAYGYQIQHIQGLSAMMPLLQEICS
# Bile acid receptor (Homo sapiens), sequence (Q96RI1 whole entry, looked up, the tested form may be a part): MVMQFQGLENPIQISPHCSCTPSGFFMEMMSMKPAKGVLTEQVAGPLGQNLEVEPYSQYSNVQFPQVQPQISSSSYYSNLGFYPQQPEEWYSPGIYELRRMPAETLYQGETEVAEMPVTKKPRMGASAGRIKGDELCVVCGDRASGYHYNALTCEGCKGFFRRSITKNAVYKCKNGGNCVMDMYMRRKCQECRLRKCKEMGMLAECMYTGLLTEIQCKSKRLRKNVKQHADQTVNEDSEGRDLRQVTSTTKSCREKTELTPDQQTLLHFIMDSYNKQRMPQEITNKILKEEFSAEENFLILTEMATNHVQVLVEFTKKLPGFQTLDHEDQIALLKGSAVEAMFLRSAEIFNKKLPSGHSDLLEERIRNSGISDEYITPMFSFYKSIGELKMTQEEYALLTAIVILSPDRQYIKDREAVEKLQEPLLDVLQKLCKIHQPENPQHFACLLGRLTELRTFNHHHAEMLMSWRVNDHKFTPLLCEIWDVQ
# Nuclear receptor subfamily 4 group A member 2 (Homo sapiens), sequence (P43354 whole entry, looked up, the tested form may be a part): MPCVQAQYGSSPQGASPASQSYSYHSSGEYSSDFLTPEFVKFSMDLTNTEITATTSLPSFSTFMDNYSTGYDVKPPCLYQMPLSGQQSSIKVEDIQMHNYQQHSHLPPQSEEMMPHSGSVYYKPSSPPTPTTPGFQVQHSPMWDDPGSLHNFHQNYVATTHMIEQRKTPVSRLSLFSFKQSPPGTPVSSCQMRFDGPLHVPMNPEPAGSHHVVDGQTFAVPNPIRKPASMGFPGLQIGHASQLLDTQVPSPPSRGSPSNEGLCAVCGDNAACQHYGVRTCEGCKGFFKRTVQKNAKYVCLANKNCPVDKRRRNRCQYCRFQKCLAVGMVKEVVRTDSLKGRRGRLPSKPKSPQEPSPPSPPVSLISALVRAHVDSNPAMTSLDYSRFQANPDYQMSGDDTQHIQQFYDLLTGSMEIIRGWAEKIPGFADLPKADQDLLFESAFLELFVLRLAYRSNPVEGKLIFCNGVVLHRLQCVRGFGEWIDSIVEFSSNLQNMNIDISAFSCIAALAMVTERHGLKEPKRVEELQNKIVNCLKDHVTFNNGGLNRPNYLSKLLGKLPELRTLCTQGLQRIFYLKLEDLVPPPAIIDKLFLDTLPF
# Hepatocyte nuclear factor 4-alpha (Homo sapiens), sequence (P41235 whole entry, looked up): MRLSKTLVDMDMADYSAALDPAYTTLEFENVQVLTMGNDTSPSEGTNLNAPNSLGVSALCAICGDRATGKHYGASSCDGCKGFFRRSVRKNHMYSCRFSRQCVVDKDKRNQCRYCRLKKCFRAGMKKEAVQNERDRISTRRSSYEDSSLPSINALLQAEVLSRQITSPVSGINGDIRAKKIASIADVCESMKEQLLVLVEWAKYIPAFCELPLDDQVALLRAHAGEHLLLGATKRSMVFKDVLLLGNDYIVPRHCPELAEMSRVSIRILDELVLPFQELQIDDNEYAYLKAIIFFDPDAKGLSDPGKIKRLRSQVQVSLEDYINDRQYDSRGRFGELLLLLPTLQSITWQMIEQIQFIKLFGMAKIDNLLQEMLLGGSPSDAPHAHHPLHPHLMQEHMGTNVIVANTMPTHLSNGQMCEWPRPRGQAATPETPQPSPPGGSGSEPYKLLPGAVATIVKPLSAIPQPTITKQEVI
# Transcriptional activator Myb (Homo sapiens), sequence (P10242 whole entry, looked up): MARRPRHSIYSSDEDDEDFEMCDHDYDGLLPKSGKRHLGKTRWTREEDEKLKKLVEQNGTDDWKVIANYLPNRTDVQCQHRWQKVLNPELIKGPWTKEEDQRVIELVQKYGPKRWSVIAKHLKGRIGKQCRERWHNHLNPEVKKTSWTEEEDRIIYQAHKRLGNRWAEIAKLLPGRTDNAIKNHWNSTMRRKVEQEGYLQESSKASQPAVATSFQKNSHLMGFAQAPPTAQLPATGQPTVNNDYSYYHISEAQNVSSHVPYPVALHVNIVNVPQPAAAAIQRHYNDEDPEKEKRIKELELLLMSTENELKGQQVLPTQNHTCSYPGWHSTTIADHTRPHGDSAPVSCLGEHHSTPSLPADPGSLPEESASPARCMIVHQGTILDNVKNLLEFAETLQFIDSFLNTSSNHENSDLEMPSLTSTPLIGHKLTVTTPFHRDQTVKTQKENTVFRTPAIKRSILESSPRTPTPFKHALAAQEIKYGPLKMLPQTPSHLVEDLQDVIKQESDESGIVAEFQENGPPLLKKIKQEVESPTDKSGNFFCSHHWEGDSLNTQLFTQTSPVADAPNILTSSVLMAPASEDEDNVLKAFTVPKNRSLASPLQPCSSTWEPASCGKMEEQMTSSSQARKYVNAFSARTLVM
structure (smiles),measurement,setting,value
OCCCl,outcome,[1],inactive
same,outcome,[2],inactive
same,outcome,[3],inactive
same,outcome,[4],inactive
same,outcome,[5],inactive
same,outcome,[6],inactive
same,outcome,[7],inactive
same,outcome,[8],inactive
same,outcome,[9],inactive
same,outcome,[10],inactive
same,outcome,[11],inactive
same,outcome,[12],inactive
c1ccc(N=Nc2ccccc2)cc1,outcome,[1],inactive
same,outcome,[2],inactive
same,outcome,[3],inactive
same,outcome,[4],inactive
same,outcome,[13],inactive
same,outcome,[5],inactive
same,outcome,[6],inactive
same,outcome,[7],inactive
same,outcome,[10],inactive
same,outcome,[11],inactive
same,outcome,[12],inactive
CC(C)(OOC(C)(C)c1ccccc1)c1ccccc1,AC50,[1],142 µM (active)
same,outcome,[2],inactive
same,AC50,[3],26.2 µM (active)
same,outcome,[4],inactive
same,AC50,[5],62.5 µM (active)
same,outcome,[14],inactive
same,outcome,[8],inactive
same,outcome,[9],inactive
same,outcome,[10],inactive
same,outcome,[15],inactive
same,outcome,[11],inactive
same,AC50,[12],63 µM (active)
CCCSC(=O)N(CCC)CCC,outcome,[1],inactive
same,outcome,[2],inactive
same,outcome,[3],inactive
same,outcome,[4],inactive
same,outcome,[5],inactive
same,outcome,[6],inactive
same,outcome,[7],inactive
same,outcome,[16],inactive
same,outcome,[10],inactive
same,outcome,[15],inactive
same,outcome,[11],inactive
same,outcome,[12],inactive
O=[N+]([O-])c1ccc(Oc2ccc(Cl)cc2Cl)cc1,outcome,[1],inactive
same,AC50,[2],100 µM (active)
same,AC50,[3],27.3 µM (active)
same,outcome,[4],inactive
same,outcome,[13],inactive
same,outcome,[5],inactive
same,outcome,[17],inactive
same,outcome,[6],inactive
same,outcome,[7],inactive
same,outcome,[10],inactive
same,outcome,[18],inactive
same,outcome,[15],inactive
same,outcome,[11],inactive
same,outcome,[12],inactive
CC(C)(C)OOC(C)(C)CCC(C)(C)OOC(C)(C)C,outcome,[1],inactive
same,outcome,[2],inactive
same,outcome,[3],inactive
same,outcome,[4],inactive
same,outcome,[13],inactive
same,outcome,[5],inactive
same,outcome,[19],inactive
same,outcome,[9],inactive
same,outcome,[10],inactive
same,outcome,[15],inactive
same,outcome,[11],inactive
same,outcome,[12],inactive
Cc1cccc(N)c1N,outcome,[1],inactive
same,outcome,[2],inactive
same,AC50,[3],106 µM (active)
same,outcome,[4],inactive
same,AC50,[5],150 µM (active)
same,outcome,[19],inactive
same,outcome,[7],inactive
same,outcome,[8],inactive
same,outcome,[9],inactive
same,outcome,[10],inactive
same,outcome,[18],inactive
same,outcome,[15],inactive
same,outcome,[11],inactive
same,outcome,[12],inactive
OCCOCCO,outcome,[1],inactive
same,outcome,[2],inactive
same,outcome,[3],inactive
same,outcome,[4],inactive
same,outcome,[5],inactive
same,outcome,[17],inactive
same,outcome,[9],inactive
same,outcome,[16],inactive
same,outcome,[18],inactive
same,outcome,[11],inactive
same,outcome,[12],inactive
Cc1cc(N=Nc2ccccc2C)ccc1N,outcome,[1],inactive
same,outcome,[2],inactive
same,AC50,[3],22.9 µM (active)
same,outcome,[4],inactive
same,outcome,[13],inactive
same,AC50,[5],19.3 µM (active)
same,outcome,[14],inactive
same,outcome,[17],inactive
same,outcome,[19],inactive
same,outcome,[7],inactive
same,outcome,[8],inactive
same,outcome,[9],inactive
same,outcome,[16],inactive
same,outcome,[10],inactive
same,outcome,[18],inactive
same,outcome,[15],inactive
same,outcome,[11],inactive
same,outcome,[12],inactive
